Rows were chosen to be rich in hits. Some 3.4% of all compounds tested hit in one or more screens of this group.
FBW7 act: human FBW7 E3 ligase activation, primary screen; Q969H0; AlphaScreen FBW7–phospho-cyclin E peptide binding, activator screen; normalized activity (activation), % at 26.1 µM; 0.13% of 650,000 active; AID 1259310; in the data active = normalized activity above about 1.9%;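 also: purified mutant Fbw7 with reduced substrate affinity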
MITF primary: inhibitors of human MITF | inhibition, % at 2.6 µM | 0.91% of 650,000 active | AlphaScreen MITF homodimerization, bead proximity signal; in the data active = inhibition above about 50%
Target sequence (O75030 whole entry, looked up): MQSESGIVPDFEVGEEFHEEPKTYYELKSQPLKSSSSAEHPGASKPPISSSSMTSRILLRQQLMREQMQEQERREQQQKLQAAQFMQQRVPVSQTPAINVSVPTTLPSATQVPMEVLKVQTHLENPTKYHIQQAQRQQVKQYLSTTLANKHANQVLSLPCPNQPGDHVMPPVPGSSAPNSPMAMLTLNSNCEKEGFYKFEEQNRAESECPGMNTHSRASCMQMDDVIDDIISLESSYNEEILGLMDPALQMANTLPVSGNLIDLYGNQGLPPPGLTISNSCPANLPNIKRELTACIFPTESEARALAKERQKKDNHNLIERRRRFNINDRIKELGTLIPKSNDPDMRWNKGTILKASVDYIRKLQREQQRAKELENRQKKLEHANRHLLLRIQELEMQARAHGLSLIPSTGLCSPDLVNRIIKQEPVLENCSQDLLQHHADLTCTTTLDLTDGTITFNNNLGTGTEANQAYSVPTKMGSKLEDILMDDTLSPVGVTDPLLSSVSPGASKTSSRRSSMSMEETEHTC
TEAD-YAP block: TEAD-YAP interaction inhibition; AID 1259422; 1.4% of 640,000 active; inhibition, % at 9.12 µM; HEK-TIYL cells, TEAD-Gal4/YAP UAS-luciferase luminescence; in the data active = inhibition above about 32%
GPR151 activ: activates the human receptor GPR151; Q8TDV0; PathHunter beta-arrestin GPR151 cells, luminescence; activation, % at 11.2 µM; 1% of 650,000 active; in the data active = activation above about 4.9%
MITF confirm: human MITF inhibition, confirmation. shares compounds with MITF primary. AlphaScreen MITF homodimerization, biotin/His-MITF beads. inhibition, % at 2.6 µM. 16% of 4,700 active;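 active = inhibition above a cutoff derived from the DMSO control wells, cut at about 28% in these data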;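 also: inhibitors lower the bead chemiluminescence by keeping MITF from dimerizing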
AlphaScreen DR: optically interferes with AlphaScreen signal in dose response; shares compounds with MITF primary; AlphaScreen optical interference counterscreen, cell-free; IC50, µM; 6% of 480 active; call rule not given here
AS interf ctr: optically interferes with AlphaScreen signal; shares compounds with MITF primary; LysRS AlphaScreen counterscreen, signal interference, triplicate; inhibition, % at 2.6 µM; 7.6% of 4,700 active; AID 1259376;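 active = inhibition above a cutoff derived from the DMSO control wells, cut at about 30% in these data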
Large screens that a line does not name were inactive (follow-up assays come after a bar, where shown); ! = not confirmed by another sample.

c1ccc2c(CN3CCN(C4C5CC6CC(C5)CC4C6)CC3)c[nH]c2c1 (stereo unspecified)	MITF primary 65 | MITF confirm inactive | AS interf ctr inactive
C=CCNCCOc1cc(C(C)C)ccc1C	none
O=C(Nc1cnn(Cc2ccccc2)c1)c1cnn2c(C(F)F)cc(-c3ccccc3)nc12	none
Cc1ncc(CO)c(/C=N/NC(=O)c2ccc(Cl)cc2O)c1O	MITF primary 60 | MITF confirm inactive | AS interf ctr 32
O=Cc1cccn1-c1ccc(C(=O)O)cc1	MITF primary 66.7 | MITF confirm 63.8 | AlphaScreen DR inactive | AS interf ctr inactive
CC1CCC(C(C)C)C(OC(=O)CSc2nnnn2C)C1 (stereo unspecified)	none
CCCNc1nc(Nc2ccccc2)c2cnn(C)c2n1	MITF primary 112.3 | MITF confirm inactive | AS interf ctr inactive
CCN1CCN(CCCOc2ccc(OC)cc2)CC1	none
O=C1c2ccc(-c3nc4ccccc4c(=O)o3)cc2C(=O)N1c1ncc([N+](=O)[O-])s1	MITF primary 55.6 | MITF confirm inactive | AS interf ctr inactive
COC(=O)c1ccc(CN(C)C2CCN(C)CC2)cc1	MITF primary 57 | MITF confirm inactive | AS interf ctr inactive
CCN(CC)CC(O)CN1CCN(S(=O)(=O)c2ccc(Cl)cc2)CC1 (stereo unspecified)	MITF primary 60.8 | MITF confirm inactive | AS interf ctr inactive
CCOC(=O)c1c(NCc2c(O)ccc3ccccc23)sc2c1CCCC2	none
O=C1N[C@H](Cc2ccc(O)cc2)C(=O)N2CCN(C(=O)NC3CCCCC3)C[C@H]12	MITF primary 76.4 | MITF confirm 70.0 | AlphaScreen DR inactive | AS interf ctr inactive
NC(=O)c1ccsc1NC(=O)C1Cc2ccccc2CN1C(=O)c1ccco1 (stereo unspecified)	none
CCCS(=O)(=O)N1CCN(Cc2cc(Br)ccc2OC)CC1	MITF primary 54 | MITF confirm inactive | AS interf ctr inactive
COc1ccccc1-n1c(=O)[nH]c2c(C(N)=O)nc(-c3cccc(F)c3)nc21	none
CCOc1ccc(-c2ccc(NC(=O)c3c(OC)cccc3OC)cc2)nn1	MITF primary 99.0 | MITF confirm inactive | AS interf ctr inactive
Cc1ccc(C(=O)CC(=O)c2ccco2)c(O)c1	none
O=C(CN1CCN(c2ccccc2)CC1)Nc1c2c(nc3c1CCC3)CCCC2	none
O=C(OCN1C(=O)c2ccccc2C1=O)c1cc2c(s1)CCC2	MITF primary 74 | MITF confirm 77 | AlphaScreen DR inactive | AS interf ctr inactive
COc1cccc(OC)c1OCCCN1CC(C)OC(C)C1 (stereo unspecified)	MITF primary 62.0 | MITF confirm inactive | AS interf ctr inactive
COc1ccc(CN2CCN(CC3CC4C=CC3C4)CC2)c(OC)c1OC (stereo unspecified)	MITF primary 71 | MITF confirm inactive | AS interf ctr inactive
CC(=O)Nc1ccc(C2NN=C(c3ccccc3)S2)cc1 (stereo unspecified)	none
CCS(=O)(=O)N1CCc2ccc(NS(=O)(=O)Cc3ccccc3F)cc2C1	MITF primary 75 | MITF confirm inactive | AS interf ctr inactive
O=C(O)c1cc(-c2cccc([N+](=O)[O-])c2)nc2n[nH]c(-c3ccccc3)c12	none
CCOC(=O)C1C(=O)C=C(c2ccco2)CC1c1cccc([N+](=O)[O-])c1 (stereo unspecified)	none
COc1ccc(CN2CCN(CC3CC4C=CC3C4)CC2)c(OC)c1 (stereo unspecified)	MITF primary 72 | MITF confirm inactive | AS interf ctr inactive
Fc1cccc(CN2CCN(C3CCCCCC3)CC2)c1	MITF primary 66 | MITF confirm inactive | AS interf ctr inactive
O=C(CNCc1ccccc1Cl)Nc1ccc(C(=O)N2CCCCC2)cc1	MITF primary 72 | MITF confirm inactive | AS interf ctr inactive
CCc1ccc(CN2CCN(Cc3ccc(OC)cc3OC)CC2)cc1	MITF primary 66 | MITF confirm inactive | AS interf ctr inactive
CCN1CCN(CC(O)COC(c2ccccc2)c2ccccc2C)CC1 (stereo unspecified)	MITF primary 88 | MITF confirm inactive | AS interf ctr inactive
Cc1cc(C)n(CCCNCC(O)COCc2cccs2)n1 (stereo unspecified)	MITF primary 78.9 | MITF confirm inactive | AS interf ctr inactive
Clc1ccc2c(c1)CC(c1nc(Nc3cncnc3)c3ccccc3n1)CO2 (stereo unspecified)	MITF primary 51 | MITF confirm 55 | AlphaScreen DR inactive | AS interf ctr inactive
O=[N+]([O-])c1cc2c(cc1CN1CCCCCC1)OCO2	MITF primary 52 | MITF confirm inactive | AS interf ctr inactive
CCN(CC)CC(O)CN1CCN(C(=O)c2ccccc2)CC1 (stereo unspecified)	MITF primary 52.0 | MITF confirm inactive | AS interf ctr inactive
CCOc1ccccc1C1C(C#N)=C(SC)NC(=O)C1C#N (stereo unspecified)	none
C=CCN(CC=C)S(=O)(=O)c1ccc(C(=O)Nc2sc3c(c2C(=O)OCC)CCN(C(C)=O)C3)cc1	none
Cc1ccc(NC(=O)CC2S/C(=N/N=C/c3ccc(OCC(=O)O)cc3)NC2=O)cc1 (stereo unspecified)	none
Cc1cc(S(=O)(=O)NC2CCCCC2)ccc1OCC(=O)NC(C)C	none
O=C(CN1CCCCC1)Nc1c2c(nc3ccccc13)CCCC2	MITF primary 65.7 | MITF confirm inactive | AS interf ctr inactive
C=CCc1cccc2cc(C(=O)NNC(=O)c3ccc([N+](=O)[O-])cc3)c(=O)oc12	none
CCOC(=O)c1csc(NC(=O)Nc2ccc(Cl)cc2)n1	none
CCOC(=O)CCNC(=O)CCc1nnc(Cc2cccc(C)c2)o1	none
COc1ccc(CN2CCN(Cc3ccco3)CC2)cc1Br	MITF primary 72 | MITF confirm inactive | AS interf ctr inactive
CCOC(=O)CSc1nc2ccccc2o1	none
COc1cc(/C=C2/N=C(c3ccc([N+](=O)[O-])cc3)OC2=O)cc(I)c1OC(C)=O	none
COc1ccc(NC(=O)NCCNc2cc(-n3nc(C)cc3C)nc(C)n2)c(C)c1	none
Cc1cc(Br)ccc1OCC(=O)N(C(C)C)C(C)C	none
CCCOc1ccc(N)cc1N	MITF primary 56.6 | MITF confirm 110.2 | AlphaScreen DR inactive | AS interf ctr inactive
OCCC1CN(Cc2cc(F)cc(F)c2)CCN1Cc1ccccc1F (stereo unspecified)	none
COc1ccccc1C(=O)Nc1nnc(-c2ccc(F)cc2)o1	none
Cc1ccc(CNC(=O)c2ccc(-n3cccc3)cc2)cc1	none
C/C(Nc1ccccc1O)=C1/C(=O)CC2C1C2(C)C (stereo unspecified)	none
COc1ccc(N2C(=O)/C(=C/c3ccc(OCC(=O)O)cc3)NC2=S)cc1	none
CN1CCN(CC(=O)Nc2sc3c(c2C(N)=O)CCCC3)CC1	MITF primary 72 | MITF confirm inactive | AS interf ctr inactive
